# Unmarked numbers belong to inactive results. Inconclusive results are not listed. A call without a number means that no potency is given here. Active and inactive are the calls of the source. Calls come from the whole dose curve; as a rule, active = well fitted curve in the direction sought with a large enough effect in the repeat runs; inconclusive = weak or mixed curves; inactive = no such curve, though single readings can be large; an effect the other way counts as inactive or inconclusive.
# Legend:
# [1] = A CellTox Green Cytotoxicity Assay to monitor cytotoxicity in HEK293 cells - 40 hour (AID 1224871); note: nearly all actives have a fitted effect of over 45% in size
# Method in brief: (§1)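 Tox21 screen in HEK293: membrane-impermeant cyanine dye fluoresces on binding dead-cell DNA; compound pinned 5 h post-seeding, plates held at 37 C, signal read repeatedly through 40 h.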
# [2] = qHTS RealTime-Glo MT Cell Viability Assay in HEK293 cells - 16 hour (AID 1224872); note: nearly all actives have a fitted effect of over 50% in size; note: potency is the fitted concentration of half-maximal effect
# Method in brief: (§2)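 Cells + reagent dispensed (600 cells/well, HEK293) → 5 h at 37 C/5% CO2 → 23 nL compound in DMSO pinned → 40 h at 37 C → luminescence read at 0, 8, 16, 24, 32, 40 h.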
# [3] = qHTS RealTime-Glo MT Cell Viability Assay in HepG2 cells - 8 hour (AID 1224873); note: nearly all actives have a fitted effect of over 55% in size
# Method in brief: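 Real-time viability: cells seeded at 600 per well together with NanoLuc and cell-permeant prosubstrate, compounds added after 5 h incubation. Luminescence tracked at 0, 8, 16, 24, 32 and 40 h of exposure.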
# [4] = qHTS RealTime-Glo MT Cell Viability Assay in HEK293 cells - 40 hour (AID 1224874); conditions: RealTime-Glo luminescence; max response: stronger effect = lower value; note: nearly all actives have a fitted effect of over 50% in size; note: potency is the fitted concentration of half-maximal effect
# Method in brief: (§3)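 HEK293 + NanoLuc + prosubstrate, 600 cells/well; 5 h, 37 C/5% CO2; compound 23 nL in DMSO by pintool; 37 C; luminescence read at 0, 8, 16, 24, 32 and 40 h time points.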
# [5] = A CellTox Green Cytotoxicity Assay to monitor cytotoxicity in HEK293 cells - 24 hour (AID 1224875); note: series mostly up to about 77 µM; nearly all actives have a fitted effect of over 45% in size
# Method in brief: as §1
# [6] = A CellTox Green Cytotoxicity Assay to monitor cytotoxicity in HepG2 cells - 16 hour (AID 1224876); note: nearly all actives have a fitted effect of over 45% in size
# Method in brief: (§4)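 Measurements at 0, 8, 16, 24, 32 and 40 h of treatment captured CellTox Green fluorescence in HepG2 cells that had been co-plated with reagent and preincubated 5 h at 37 C/5% CO2.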
# [7] = qHTS RealTime-Glo MT Cell Viability Assay in HepG2 cells - 32 hour (AID 1224877); note: nearly all actives have a fitted effect of over 55% in size
# Method in brief: (§5)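 Real-time, nonlytic viability: 600 HepG2 cells/well mixed with NanoLuc enzyme plus prosubstrate; 5 h settle, compound (DMSO) added by pintool; luminescence monitored over 40 h at 37 C.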
# [8] = A CellTox Green Cytotoxicity Assay to monitor cytotoxicity in HepG2 cells - 24 hour (AID 1224878); note: nearly all actives have a fitted effect of over 45% in size
# Method in brief: as §4
# [9] = A CellTox Green Cytotoxicity Assay to monitor cytotoxicity in HepG2 cells - 40 hour (AID 1224879); note: nearly all actives have a fitted effect of over 40% in size
# Method in brief: as §4
# [10] = A CellTox Green Cytotoxicity Assay to monitor cytotoxicity in HEK293 cells - 32 hour (AID 1224881); note: nearly all actives have a fitted effect of over 40% in size
# Method in brief: as §1
# [11] = A CellTox Green Cytotoxicity Assay to monitor cytotoxicity in HepG2 cells - 0 hour (AID 1224882); note: nearly all actives have a fitted effect of over 35% in size
# Method in brief: as §4
# [12] = A CellTox Green Cytotoxicity Assay to monitor cytotoxicity in HepG2 cells - 32 hour (AID 1224883); note: nearly all actives have a fitted effect of over 50% in size
# Method in brief: as §4
# [13] = A CellTox Green Cytotoxicity Assay to monitor cytotoxicity in HEK293 cells - 8 hour (AID 1224884); note: nearly all actives have a fitted effect of over 35% in size
# Method in brief: as §1
# [14] = qHTS RealTime-Glo MT Cell Viability Assay in HepG2 cells - 16 hour (AID 1224885); note: nearly all actives have a fitted effect of over 50% in size
# Method in brief: as §5
# [15] = qHTS RealTime-Glo MT Cell Viability Assay in HEK293 cells - 24 hour (AID 1224886); note: nearly all actives have a fitted effect of over 50% in size; note: potency is the fitted concentration of half-maximal effect
# Method in brief: as §2
# [16] = qHTS RealTime-Glo MT Cell Viability Assay in HEK293 cells - 8 hour (AID 1224887); note: nearly all actives have a fitted effect of over 50% in size; note: potency is the fitted concentration of half-maximal effect
# Method in brief: as §3
# [17] = qHTS RealTime-Glo MT Cell Viability Assay in HepG2 cells - 0 hour (AID 1224889); note: nearly all actives have a fitted effect of over 50% in size
# Method in brief: as §5
# [18] = A CellTox Green Cytotoxicity Assay to monitor cytotoxicity in HepG2 cells - 8 hour (AID 1224890); note: nearly all actives have a fitted effect of over 45% in size
# Method in brief: as §4
# [19] = A CellTox Green Cytotoxicity Assay to monitor cytotoxicity in HEK293 cells - 16 hour (AID 1224888); note: nearly all actives have a fitted effect of over 35% in size
# Method in brief: as §1
# [20] = qHTS RealTime-Glo MT Cell Viability Assay in HEK293 cells - 0 hour (AID 1224880)
# Method in brief: as §3
smiles,measurement,setting,value
CCOP(=S)(OCC)Oc1ccc(Cl)cc1Cl,Potency,[1],inactive
same,Potency,[2],inactive
same,outcome,[3],inactive
same,max response,[4],2.64%
same,Potency,[5],inactive
same,Potency,[6],inactive
same,Potency,[7],inactive
same,Potency,[8],inactive
same,Potency,[9],inactive
same,Potency,[10],inactive
same,outcome,[11],inactive
same,Potency,[12],inactive
same,Potency,[13],inactive
same,Potency,[14],inactive
same,Potency,[15],inactive
same,Potency,[16],inactive
same,outcome,[17],inactive
same,Potency,[18],inactive
CN1COCN(Cc2cnc(Cl)s2)/C1=N\[N+](=O)[O-],Potency,[1],inactive
same,Potency,[2],inactive
same,outcome,[3],inactive
same,max response,[4],7.06%
same,Potency,[5],inactive
same,Potency,[6],inactive
same,Potency,[7],inactive
same,Potency,[8],inactive
same,Potency,[9],inactive
same,Potency,[10],inactive
same,outcome,[11],inactive
same,Potency,[12],inactive
same,Potency,[14],inactive
same,Potency,[15],inactive
same,Potency,[16],inactive
same,Potency,[19],inactive
same,Potency,[18],inactive
CCC(CC)(CNC(=O)CCCO)c1cccc(OC)c1,Potency,[1],inactive
same,Potency,[2],inactive
same,outcome,[3],inactive
same,max response,[4],4.41%
same,Potency,[5],inactive
same,Potency,[6],inactive
same,Potency,[7],inactive
same,Potency,[8],inactive
same,outcome,[20],inactive
same,Potency,[10],inactive
same,outcome,[11],inactive
same,Potency,[12],inactive
same,Potency,[14],inactive
same,Potency,[15],inactive
same,Potency,[19],inactive
same,Potency,[18],inactive
CCN[C@@H](C)Cc1cccc(C(F)(F)F)c1,Potency,[1],inactive
same,Potency,[2],inactive
same,outcome,[3],inactive
same,max response,[4],2.94%
same,Potency,[5],inactive
same,Potency,[6],inactive
same,Potency,[7],inactive
same,Potency,[8],inactive
same,outcome,[20],inactive
same,Potency,[10],inactive
same,outcome,[11],inactive
same,Potency,[12],inactive
same,Potency,[14],inactive
same,Potency,[15],inactive
same,Potency,[16],inactive
same,outcome,[17],inactive
same,Potency,[18],inactive
CC(Cl)(Cl)Cl,Potency,[1],inactive
same,Potency,[2],inactive
same,outcome,[3],inactive
same,max response,[4],-1.28%
same,Potency,[5],inactive
same,Potency,[6],inactive
same,Potency,[7],inactive
same,Potency,[8],inactive
same,outcome,[20],inactive
same,Potency,[10],inactive
same,outcome,[11],inactive
same,Potency,[12],inactive
same,Potency,[13],inactive
same,Potency,[14],inactive
same,Potency,[15],inactive
same,Potency,[16],inactive
same,Potency,[19],inactive
same,outcome,[17],inactive
same,Potency,[18],inactive
NC(=O)OCCCc1ccccc1,Potency,[1],inactive
same,Potency,[2],inactive
same,outcome,[3],inactive
same,max response,[4],2.14%
same,Potency,[5],inactive
same,Potency,[6],inactive
same,Potency,[7],inactive
same,Potency,[8],inactive
same,outcome,[20],inactive
same,Potency,[10],inactive
same,outcome,[11],inactive
same,Potency,[12],inactive
same,Potency,[13],inactive
same,Potency,[14],inactive
same,Potency,[15],inactive
same,Potency,[16],inactive
same,Potency,[19],inactive
same,outcome,[17],inactive
same,Potency,[18],inactive
Nc1c(Cl)c(F)nc(OCC(=O)O)c1Cl,Potency,[1],inactive
same,Potency,[2],inactive
same,outcome,[3],inactive
same,max response,[4],2.97%
same,Potency,[5],inactive
same,Potency,[6],inactive
same,Potency,[7],inactive
same,Potency,[8],inactive
same,Potency,[9],inactive
same,Potency,[10],inactive
same,outcome,[11],inactive
same,Potency,[12],inactive
same,Potency,[13],inactive
same,Potency,[14],inactive
same,Potency,[15],inactive
same,Potency,[16],inactive
same,Potency,[19],inactive
same,Potency,[18],inactive
CCCCOC(C)=O,Potency,[1],inactive
same,Potency,[2],inactive
same,outcome,[3],inactive
same,max response,[4],8.22%
same,Potency,[5],inactive
same,Potency,[6],inactive
same,Potency,[7],inactive
same,Potency,[8],inactive
same,outcome,[20],inactive
same,Potency,[10],inactive
same,outcome,[11],inactive
same,Potency,[12],inactive
same,Potency,[13],inactive
same,Potency,[15],inactive
same,Potency,[16],inactive
same,outcome,[17],inactive
same,Potency,[18],inactive
CC(C)c1ccc(O)cc1,Potency,[1],inactive
same,Potency,[2],inactive
same,outcome,[3],inactive
same,max response,[4],0.569%
same,Potency,[5],inactive
same,Potency,[6],inactive
same,Potency,[7],inactive
same,Potency,[8],inactive
same,outcome,[20],inactive
same,Potency,[10],inactive
same,outcome,[11],inactive
same,Potency,[12],inactive
same,Potency,[13],inactive
same,Potency,[14],inactive
same,Potency,[15],inactive
same,Potency,[16],inactive
same,Potency,[19],inactive
same,outcome,[17],inactive
same,Potency,[18],inactive
CCCC[N+](=O)[O-],Potency,[1],inactive
same,Potency,[2],inactive
same,outcome,[3],inactive
same,max response,[4],1.79%
same,Potency,[5],inactive
same,Potency,[6],inactive
same,Potency,[7],inactive
same,Potency,[8],inactive
same,outcome,[20],inactive
same,outcome,[11],inactive
same,Potency,[12],inactive
same,Potency,[13],inactive
same,Potency,[15],inactive
same,Potency,[16],inactive
same,Potency,[19],inactive
same,outcome,[17],inactive
same,Potency,[18],inactive
COC[C@@H](NC(C)=O)C(=O)NCc1ccccc1,Potency,[1],inactive
same,Potency,[2],inactive
same,outcome,[3],inactive
same,max response,[4],5.22%
same,Potency,[5],inactive
same,Potency,[6],inactive
same,Potency,[7],inactive
same,Potency,[8],inactive
same,outcome,[20],inactive
same,Potency,[10],inactive
same,outcome,[11],inactive
same,Potency,[12],inactive
same,Potency,[13],inactive
same,Potency,[15],inactive
same,Potency,[16],inactive
same,Potency,[19],inactive
same,outcome,[17],inactive
same,Potency,[18],inactive
C=C1C[C@@H]2[C@H](CC[C@]3(C)C(=O)CC[C@@H]23)[C@@]2(C)C=CC(=O)C=C12,Potency,[1],inactive
same,Potency,[2],inactive
same,outcome,[3],inactive
same,max response,[4],0.138%
same,Potency,[5],inactive
same,Potency,[6],inactive
same,Potency,[7],inactive
same,Potency,[8],inactive
same,Potency,[9],inactive
same,Potency,[10],inactive
same,outcome,[11],inactive
same,Potency,[12],inactive
same,Potency,[13],inactive
same,Potency,[14],inactive
same,Potency,[15],inactive
same,Potency,[16],inactive
same,Potency,[19],inactive
same,Potency,[18],inactive
ClCCCCCCCl,Potency,[1],inactive
same,Potency,[2],inactive
same,outcome,[3],inactive
same,max response,[4],5.82%
same,Potency,[5],inactive
same,Potency,[6],inactive
same,Potency,[7],inactive
same,Potency,[8],inactive
same,Potency,[9],inactive
same,Potency,[10],inactive
same,outcome,[11],inactive
same,Potency,[12],inactive
same,Potency,[13],inactive
same,Potency,[14],inactive
same,Potency,[15],inactive
same,Potency,[16],inactive
same,outcome,[17],inactive
same,Potency,[18],inactive
C[C@H]1CCCC(=O)CCC/C=C/c2cc(O)cc(O)c2C(=O)O1,Potency,[1],inactive
same,Potency,[2],37.5 µM (active)
same,outcome,[3],inactive
same,Potency,[4],21.1 µM (active)
same,Potency,[5],inactive
same,Potency,[6],inactive
same,Potency,[7],inactive
same,Potency,[8],inactive
same,outcome,[20],inactive
same,Potency,[10],inactive
same,outcome,[11],inactive
same,Potency,[12],inactive
same,Potency,[13],inactive
same,Potency,[14],inactive
same,Potency,[15],33.4 µM (active)
same,Potency,[16],42.1 µM (active)
same,Potency,[19],inactive
same,outcome,[17],inactive
same,Potency,[18],inactive
CCSC(=O)Cl,Potency,[1],inactive
same,Potency,[2],inactive
same,outcome,[3],inactive
same,max response,[4],15.5%
same,Potency,[5],inactive
same,Potency,[6],inactive
same,Potency,[7],inactive
same,Potency,[8],inactive
same,Potency,[9],inactive
same,Potency,[10],inactive
same,outcome,[11],inactive
same,Potency,[12],inactive
same,Potency,[14],inactive
same,Potency,[15],inactive
same,Potency,[16],inactive
same,Potency,[19],inactive
same,outcome,[17],inactive
same,Potency,[18],inactive
CN(C)CCc1c[nH]c2cccc(OP(=O)(O)O)c12,Potency,[1],inactive
same,Potency,[2],inactive
same,outcome,[3],inactive
same,max response,[4],-0.389%
same,Potency,[5],inactive
same,Potency,[6],inactive
same,Potency,[7],inactive
same,Potency,[8],inactive
same,outcome,[20],inactive
same,Potency,[10],inactive
same,outcome,[11],inactive
same,Potency,[12],inactive
same,Potency,[14],inactive
same,Potency,[15],inactive
same,Potency,[16],inactive
same,Potency,[19],inactive
same,outcome,[17],inactive
same,Potency,[18],inactive
CCOC(=O)N(C)N=O,Potency,[1],inactive
same,Potency,[2],inactive
same,outcome,[3],inactive
same,max response,[4],1.11%
same,Potency,[5],inactive
same,Potency,[6],inactive
same,Potency,[7],inactive
same,Potency,[8],inactive
same,outcome,[20],inactive
same,Potency,[10],inactive
same,outcome,[11],inactive
same,Potency,[12],inactive
same,Potency,[13],inactive
same,Potency,[14],inactive
same,Potency,[15],inactive
same,Potency,[16],inactive
same,Potency,[19],inactive
same,Potency,[18],inactive

# Reference: PubChem BioAssay (Tox21)
